Source: the supplement of paper PMC11732987, “Enantioselective OTUD7B fragment discovery through chemoproteomics screening and high-throughput optimisation” (Communications Chemistry, 2025)

Key:
Test in all cases: log2 ratio of Biotin-Ahx-Ub-VS probe labelling (fragment/DMSO); higher = less target engagement (more negative = stronger competition), active = hit call of the paper (q ≤ 0.05, log2 ratio ≤ -1)
Conditions in all cases: compound concentration: 200 uM; treatment time: 3 h
USP34 = USP34 (UniProt Q70CQ2)
Summary of the method: (§1)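 The table lists average log2 ratios of fragment over vehicle, from an unpaired t-test on global-median-normalised Spectronaut label-free quantities. Proteins with ≥2 unique peptides were used. Samples were HEK293T lysate (495 µg) treated in triplicate with fragment at 200 µM or vehicle for 3 h, then with Biotin-Ahx-Ub-VS (0.5 µM final) for 1 h, with labelled DUBs NeutrAvidin-enriched and run by diaPASEF LC-MS/MS.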

USP36 = target: T1, USP36 (UniProt Q9P275)
T1 sequence (whole entry): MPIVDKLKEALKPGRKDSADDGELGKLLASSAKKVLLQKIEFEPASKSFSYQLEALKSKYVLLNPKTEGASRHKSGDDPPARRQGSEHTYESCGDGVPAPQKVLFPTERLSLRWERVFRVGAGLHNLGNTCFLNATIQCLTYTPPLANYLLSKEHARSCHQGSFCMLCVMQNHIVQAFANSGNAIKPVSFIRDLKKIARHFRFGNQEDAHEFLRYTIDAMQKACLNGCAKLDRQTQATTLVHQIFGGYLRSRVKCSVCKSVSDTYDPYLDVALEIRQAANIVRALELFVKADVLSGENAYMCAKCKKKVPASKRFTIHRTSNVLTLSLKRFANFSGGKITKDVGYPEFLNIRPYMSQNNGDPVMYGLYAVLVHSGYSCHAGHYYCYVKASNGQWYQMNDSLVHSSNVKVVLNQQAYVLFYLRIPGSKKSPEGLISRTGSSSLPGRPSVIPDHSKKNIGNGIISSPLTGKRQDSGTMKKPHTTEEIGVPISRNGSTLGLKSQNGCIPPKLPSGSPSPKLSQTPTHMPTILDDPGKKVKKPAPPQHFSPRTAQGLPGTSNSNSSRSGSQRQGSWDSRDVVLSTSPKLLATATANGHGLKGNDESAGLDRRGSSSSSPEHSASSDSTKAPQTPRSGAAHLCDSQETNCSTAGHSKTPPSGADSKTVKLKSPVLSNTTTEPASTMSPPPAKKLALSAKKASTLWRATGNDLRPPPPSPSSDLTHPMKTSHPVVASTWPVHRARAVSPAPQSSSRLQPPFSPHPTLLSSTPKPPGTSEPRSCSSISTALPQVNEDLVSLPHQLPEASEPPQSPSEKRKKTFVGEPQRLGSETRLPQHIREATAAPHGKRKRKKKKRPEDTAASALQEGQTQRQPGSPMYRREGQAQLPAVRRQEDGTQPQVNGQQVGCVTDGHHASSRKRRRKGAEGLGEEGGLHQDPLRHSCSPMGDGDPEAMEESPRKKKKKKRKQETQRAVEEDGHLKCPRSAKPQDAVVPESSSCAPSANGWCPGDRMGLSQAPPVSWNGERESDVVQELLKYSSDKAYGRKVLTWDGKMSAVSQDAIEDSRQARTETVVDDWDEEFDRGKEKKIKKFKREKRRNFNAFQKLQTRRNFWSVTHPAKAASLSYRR
Summary of the method: as §1

USP38 = target: T2, USP38 (UniProt Q8NB14)
T2 sequence (whole entry): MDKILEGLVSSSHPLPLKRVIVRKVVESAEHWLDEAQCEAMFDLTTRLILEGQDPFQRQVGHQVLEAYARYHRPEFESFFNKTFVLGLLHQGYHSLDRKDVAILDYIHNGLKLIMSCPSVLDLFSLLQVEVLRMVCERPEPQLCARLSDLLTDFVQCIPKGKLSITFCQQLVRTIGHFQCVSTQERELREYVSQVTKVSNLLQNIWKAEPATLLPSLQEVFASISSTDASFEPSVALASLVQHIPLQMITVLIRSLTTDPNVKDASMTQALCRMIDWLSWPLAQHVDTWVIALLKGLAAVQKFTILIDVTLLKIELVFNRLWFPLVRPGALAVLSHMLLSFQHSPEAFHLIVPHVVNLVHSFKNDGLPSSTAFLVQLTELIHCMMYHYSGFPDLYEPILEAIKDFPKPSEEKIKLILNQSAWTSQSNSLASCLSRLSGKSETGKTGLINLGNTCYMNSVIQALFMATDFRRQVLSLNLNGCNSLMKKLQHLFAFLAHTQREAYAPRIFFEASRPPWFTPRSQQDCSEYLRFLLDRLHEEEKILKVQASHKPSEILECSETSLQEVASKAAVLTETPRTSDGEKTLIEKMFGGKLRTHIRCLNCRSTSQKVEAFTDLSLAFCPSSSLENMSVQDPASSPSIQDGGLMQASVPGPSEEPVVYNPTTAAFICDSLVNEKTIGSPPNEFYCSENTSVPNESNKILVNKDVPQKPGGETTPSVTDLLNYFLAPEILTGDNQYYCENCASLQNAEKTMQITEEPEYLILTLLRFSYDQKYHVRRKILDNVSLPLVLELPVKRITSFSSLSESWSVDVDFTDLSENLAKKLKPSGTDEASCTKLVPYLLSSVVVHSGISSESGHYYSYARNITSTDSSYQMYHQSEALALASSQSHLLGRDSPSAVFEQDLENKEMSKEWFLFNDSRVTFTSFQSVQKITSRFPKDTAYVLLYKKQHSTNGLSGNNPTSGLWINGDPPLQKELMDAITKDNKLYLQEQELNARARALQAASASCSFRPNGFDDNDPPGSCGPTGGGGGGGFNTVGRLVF
Summary of the method: as §1

USP39 = target: T3, USP39 (UniProt Q53GS9)
T3 sequence (whole entry): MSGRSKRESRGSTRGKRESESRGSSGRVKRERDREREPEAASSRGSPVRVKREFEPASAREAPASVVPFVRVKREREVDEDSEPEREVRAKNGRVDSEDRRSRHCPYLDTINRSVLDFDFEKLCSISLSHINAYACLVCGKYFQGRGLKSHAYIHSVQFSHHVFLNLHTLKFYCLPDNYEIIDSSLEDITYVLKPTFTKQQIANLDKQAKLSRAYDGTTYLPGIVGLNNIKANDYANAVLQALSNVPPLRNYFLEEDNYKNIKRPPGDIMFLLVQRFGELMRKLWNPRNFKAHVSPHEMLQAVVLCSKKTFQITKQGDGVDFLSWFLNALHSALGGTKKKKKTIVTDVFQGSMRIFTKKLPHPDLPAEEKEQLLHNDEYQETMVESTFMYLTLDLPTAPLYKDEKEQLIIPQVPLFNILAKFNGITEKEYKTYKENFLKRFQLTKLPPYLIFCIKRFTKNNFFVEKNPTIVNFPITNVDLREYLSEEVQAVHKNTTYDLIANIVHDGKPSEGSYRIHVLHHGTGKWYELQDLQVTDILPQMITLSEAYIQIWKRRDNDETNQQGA
Summary of the method: as §1

USP4 = target: T4, USP4 (UniProt Q13107)
T4 sequence (whole entry): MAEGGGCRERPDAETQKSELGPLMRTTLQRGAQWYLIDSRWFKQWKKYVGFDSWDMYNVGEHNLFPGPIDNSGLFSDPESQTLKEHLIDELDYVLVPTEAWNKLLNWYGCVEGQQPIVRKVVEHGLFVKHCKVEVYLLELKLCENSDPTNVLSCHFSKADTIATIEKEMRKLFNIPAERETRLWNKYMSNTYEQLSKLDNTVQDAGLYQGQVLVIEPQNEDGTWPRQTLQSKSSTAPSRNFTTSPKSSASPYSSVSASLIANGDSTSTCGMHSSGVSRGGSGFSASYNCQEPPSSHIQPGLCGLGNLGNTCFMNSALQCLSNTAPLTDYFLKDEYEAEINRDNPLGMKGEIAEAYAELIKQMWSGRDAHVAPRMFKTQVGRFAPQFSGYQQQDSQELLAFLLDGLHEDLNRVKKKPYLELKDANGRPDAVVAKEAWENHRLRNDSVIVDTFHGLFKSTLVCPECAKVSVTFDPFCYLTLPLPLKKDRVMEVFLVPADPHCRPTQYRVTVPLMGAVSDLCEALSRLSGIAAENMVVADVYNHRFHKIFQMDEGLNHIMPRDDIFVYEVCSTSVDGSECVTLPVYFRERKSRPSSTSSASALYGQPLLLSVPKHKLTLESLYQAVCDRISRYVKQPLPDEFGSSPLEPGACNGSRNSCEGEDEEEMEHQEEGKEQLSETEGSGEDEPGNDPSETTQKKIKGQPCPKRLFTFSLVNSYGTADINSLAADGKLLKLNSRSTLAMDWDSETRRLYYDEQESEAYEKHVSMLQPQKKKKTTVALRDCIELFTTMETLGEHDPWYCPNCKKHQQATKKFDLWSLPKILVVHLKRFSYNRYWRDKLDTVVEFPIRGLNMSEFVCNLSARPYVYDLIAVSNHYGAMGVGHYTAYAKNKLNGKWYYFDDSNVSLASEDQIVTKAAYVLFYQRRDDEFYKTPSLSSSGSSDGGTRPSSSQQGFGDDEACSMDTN
Summary of the method: as §1

Measured: log2 ratio of Biotin-Ahx-Ub-VS probe labelling

Chain of USP34 (Q70CQ2 whole entry, the tested form may be a part): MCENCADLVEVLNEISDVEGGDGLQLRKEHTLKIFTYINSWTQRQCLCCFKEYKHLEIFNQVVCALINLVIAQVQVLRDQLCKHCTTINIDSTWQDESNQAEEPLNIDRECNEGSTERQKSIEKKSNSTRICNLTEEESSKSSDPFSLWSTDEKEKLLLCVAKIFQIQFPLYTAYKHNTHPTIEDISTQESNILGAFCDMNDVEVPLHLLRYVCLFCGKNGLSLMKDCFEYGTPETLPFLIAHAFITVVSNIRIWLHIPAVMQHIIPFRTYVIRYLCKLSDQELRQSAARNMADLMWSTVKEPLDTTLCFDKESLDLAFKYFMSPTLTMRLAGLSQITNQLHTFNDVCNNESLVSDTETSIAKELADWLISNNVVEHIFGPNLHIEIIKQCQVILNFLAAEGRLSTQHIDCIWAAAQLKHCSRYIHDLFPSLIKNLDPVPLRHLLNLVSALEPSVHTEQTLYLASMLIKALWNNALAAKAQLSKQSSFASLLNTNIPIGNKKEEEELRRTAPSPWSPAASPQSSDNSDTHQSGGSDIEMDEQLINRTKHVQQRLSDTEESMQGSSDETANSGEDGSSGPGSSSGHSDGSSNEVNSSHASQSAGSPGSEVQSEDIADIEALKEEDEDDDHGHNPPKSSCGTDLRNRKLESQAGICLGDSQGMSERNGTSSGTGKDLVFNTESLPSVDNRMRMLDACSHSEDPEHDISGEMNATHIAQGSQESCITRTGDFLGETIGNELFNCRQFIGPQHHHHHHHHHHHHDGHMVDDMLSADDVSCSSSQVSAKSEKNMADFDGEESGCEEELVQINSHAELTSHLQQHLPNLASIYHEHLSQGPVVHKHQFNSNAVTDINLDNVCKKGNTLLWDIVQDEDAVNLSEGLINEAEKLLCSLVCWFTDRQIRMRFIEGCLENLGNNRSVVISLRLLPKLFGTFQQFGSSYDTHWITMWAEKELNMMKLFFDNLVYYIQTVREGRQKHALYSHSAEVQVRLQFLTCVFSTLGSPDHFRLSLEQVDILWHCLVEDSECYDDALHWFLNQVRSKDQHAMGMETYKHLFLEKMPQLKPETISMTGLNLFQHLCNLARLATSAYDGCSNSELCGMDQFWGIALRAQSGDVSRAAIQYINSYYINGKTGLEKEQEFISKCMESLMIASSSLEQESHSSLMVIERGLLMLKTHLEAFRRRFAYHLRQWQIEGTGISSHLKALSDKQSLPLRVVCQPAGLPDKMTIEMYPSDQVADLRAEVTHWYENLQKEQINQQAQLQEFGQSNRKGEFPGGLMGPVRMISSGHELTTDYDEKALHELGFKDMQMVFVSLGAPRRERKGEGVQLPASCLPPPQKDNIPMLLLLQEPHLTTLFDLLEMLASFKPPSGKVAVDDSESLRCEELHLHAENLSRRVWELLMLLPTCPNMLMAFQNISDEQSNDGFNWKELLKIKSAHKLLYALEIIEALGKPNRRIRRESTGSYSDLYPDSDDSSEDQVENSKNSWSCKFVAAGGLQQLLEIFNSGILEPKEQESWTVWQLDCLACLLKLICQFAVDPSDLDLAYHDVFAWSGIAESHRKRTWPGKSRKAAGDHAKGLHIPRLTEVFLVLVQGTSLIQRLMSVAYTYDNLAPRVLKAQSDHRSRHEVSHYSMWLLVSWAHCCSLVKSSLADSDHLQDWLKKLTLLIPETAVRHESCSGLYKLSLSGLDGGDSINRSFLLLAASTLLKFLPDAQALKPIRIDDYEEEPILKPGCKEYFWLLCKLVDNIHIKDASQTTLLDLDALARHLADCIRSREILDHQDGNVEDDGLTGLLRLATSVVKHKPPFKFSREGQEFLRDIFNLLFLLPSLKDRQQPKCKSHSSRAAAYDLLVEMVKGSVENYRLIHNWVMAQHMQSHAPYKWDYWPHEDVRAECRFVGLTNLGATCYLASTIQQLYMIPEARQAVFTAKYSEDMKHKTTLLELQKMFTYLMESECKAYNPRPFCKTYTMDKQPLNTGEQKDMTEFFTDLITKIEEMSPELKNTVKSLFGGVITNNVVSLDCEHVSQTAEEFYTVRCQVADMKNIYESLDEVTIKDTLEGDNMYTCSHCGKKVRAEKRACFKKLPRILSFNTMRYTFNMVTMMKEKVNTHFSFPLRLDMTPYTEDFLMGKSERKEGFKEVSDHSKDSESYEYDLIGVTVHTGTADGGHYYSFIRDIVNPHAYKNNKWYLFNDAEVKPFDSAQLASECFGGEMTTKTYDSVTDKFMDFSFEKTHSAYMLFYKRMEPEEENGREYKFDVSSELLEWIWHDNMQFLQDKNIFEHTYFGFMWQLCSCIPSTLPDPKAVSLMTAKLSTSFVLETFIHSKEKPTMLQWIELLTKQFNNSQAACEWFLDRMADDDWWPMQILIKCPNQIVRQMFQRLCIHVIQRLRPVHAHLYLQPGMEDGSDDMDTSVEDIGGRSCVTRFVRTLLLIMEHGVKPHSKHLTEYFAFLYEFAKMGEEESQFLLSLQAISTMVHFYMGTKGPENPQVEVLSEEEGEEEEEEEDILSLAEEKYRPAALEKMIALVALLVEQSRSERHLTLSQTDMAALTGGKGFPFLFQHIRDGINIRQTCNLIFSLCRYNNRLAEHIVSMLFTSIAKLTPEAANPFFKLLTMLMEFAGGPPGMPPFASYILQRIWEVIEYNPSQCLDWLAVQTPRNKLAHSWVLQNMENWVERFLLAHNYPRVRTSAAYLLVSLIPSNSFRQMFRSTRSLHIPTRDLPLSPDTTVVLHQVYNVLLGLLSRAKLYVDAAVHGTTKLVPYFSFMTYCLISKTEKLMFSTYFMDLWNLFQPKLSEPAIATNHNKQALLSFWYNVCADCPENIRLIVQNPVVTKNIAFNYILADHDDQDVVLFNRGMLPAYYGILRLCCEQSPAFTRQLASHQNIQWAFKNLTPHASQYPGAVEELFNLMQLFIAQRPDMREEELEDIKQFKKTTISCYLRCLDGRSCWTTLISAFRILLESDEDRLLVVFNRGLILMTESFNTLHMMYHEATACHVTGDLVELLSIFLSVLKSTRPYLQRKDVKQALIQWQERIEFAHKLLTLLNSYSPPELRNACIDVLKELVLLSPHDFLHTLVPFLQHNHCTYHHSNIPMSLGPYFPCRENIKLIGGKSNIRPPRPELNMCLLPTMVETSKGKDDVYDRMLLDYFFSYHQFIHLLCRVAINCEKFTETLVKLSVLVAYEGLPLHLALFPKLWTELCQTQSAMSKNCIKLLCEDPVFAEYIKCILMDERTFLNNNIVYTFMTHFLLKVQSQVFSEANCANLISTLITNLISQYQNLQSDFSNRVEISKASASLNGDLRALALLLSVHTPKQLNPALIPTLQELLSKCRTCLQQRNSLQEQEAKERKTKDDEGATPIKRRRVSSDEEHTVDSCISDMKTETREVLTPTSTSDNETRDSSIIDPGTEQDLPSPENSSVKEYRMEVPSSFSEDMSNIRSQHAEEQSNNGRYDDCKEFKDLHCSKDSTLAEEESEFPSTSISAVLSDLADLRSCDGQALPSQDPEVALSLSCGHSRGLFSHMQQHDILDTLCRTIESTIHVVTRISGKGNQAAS

O=C(CCl)NC1CCOc2ccccc21 (stereo not given)
inactive: USP34 -0.539 | USP36 -0.388 | USP38 -0.738 | USP39 -0.0973 | USP4 -0.674
